Measurements reported in PubChem BioAssay (NCI).
This is part of a sample that, as a whole, favours compounds with a hit. Of some 83,000 tested, about 20% had one in any assay.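 Negative percent growth values reflect cell death: -40 means 40% of the cells present at the start died, and -100 means all died.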 Unmarked numbers belong to inactive results. Activity calls are given as the source filed them. How the source made its calls: active means growth percent below 10; inactive means the rest.

Legend:
Assay in all cases: NCI-60 one-dose screen, 48 h (100 = growth as untreated, 0 = no growth, -100 = all killed)
Conditions in all cases: 10 µM unless noted
[1] = test system: T-47D breast
[2] = test system: MDA-MB-435 melanoma
[3] = test system: SW-620 colon
[4] = test system: MCF7 breast
[5] = test system: HCT-116 colon
[6] = test system: HCC-2998 colon
[7] = test system: KM12 colon

| Structure (SMILES) | growth [1] | growth [2] | growth [3] | growth [4] | growth [5] | growth [6] | growth [7] |
| --- | --- | --- | --- | --- | --- | --- | --- |
| O=C(O)c1ccc(-n2cc(CNc3ccc(Cl)cc3)c(-c3ccc(F)cc3)n2)cc1 | 91.4% | 98.1% | 106% | 80.1% | 82.7% | 112% | 104% |
| Cc1ccc(NC(=O)c2ccc(CN3CCN(C)CC3)c(C(F)(F)F)c2)cc1Oc1ccc(-c2[nH]nc3ncnc(N)c23)cc1 | 101% | 71.5% | 24.3% | 54% | 8.72% (active) | 111% | 17.7% |
| O=C(N/N=C\c1ccc(Cl)cc1)c1ccc2nc(-c3ccc(Br)cc3)[nH]c2c1 | 0.0838% (active) | 3.54% (active) | -49.3% (active) | -33.2% (active) | -86.8% (active) | -42.5% (active) | -23.2% (active) |
| COc1cc(/C=C/C(=O)c2ccc(N3CCN(C)CC3)cc2)ccc1F | 44.4% | 54.7% | 33% | 24.9% | 27.8% | 73% | 36.7% |
| O=C1c2c(c3c4cc(Br)ccc4[nH]c3c3ccc4ccccc4c23)C(=O)N1CCN1CCNCC1 | 61.8% | 92.5% | -58.4% (active) | -73.7% (active) | 11.2% | 51.5% | 88.6% |
| C/C(=C(/c1ccc(O)cc1)c1ccc(OCCN2CCCC2)cc1)c1ccc(Cl)cc1 | 24.9% | 20% | -57.1% (active) | 5.58% (active) | 36.6% | 17.2% | 46.5% |
| CCCCSc1nnc(-c2ccc(-c3ccc(Cl)cc3)nc2C)o1 | 92.8% | 102% | 101% | 85.8% | 98% | – | 103% |
| CNC(=O)c1cc(Oc2ccc3nc(NC(=O)c4cccc(C(F)(F)F)c4)sc3c2)ccn1 | 96.9% | 95.1% | 105% | 85.6% | 94.1% | 109% | 102% |
| CCCCCCNC(=O)Oc1ccc(/C(=C(\C)c2ccc(OC)cc2)c2ccc(OCCN(C)C)cc2)cc1 | 68.1% | 87.7% | 83.6% | 23.6% | 37.2% | 88.3% | 99.2% |
| C#C[C@]1(O)CC[C@H]2[C@@H]3CC=C4c5sc(C6CCOCC6)nc5CC[C@]4(C)[C@H]3CC[C@@]21C | 57.8% | – | 85.5% | 75.6% | 64.4% | 84.3% | 59.8% |
| NS(=O)(=O)c1ccc(Nc2nc(N/N=C/c3ccc(F)cc3)nc(Nc3ccccc3)n2)cc1 | 20.7% | 53.5% | 75.7% | 28.6% | 44.7% | 55.4% | 30.9% |
| O=C1Nc2cc(OC(F)(F)F)ccc2Oc2ccc(-c3ccnc(N4CC[C@H](O)C4)c3)cc21 | 62.3% | -57.3% (active) | -19.3% (active) | 0.967% (active) | -40.5% (active) | 0.963% (active) | -12.9% (active) |
| CC1OC(O[C@@H]2C(O)C(CO)OC(O[C@H]3COC(O[C@H]4CC[C@]5(C)[C@H]6CC[C@]78OC[C@@]9(CC[C@](C)(C=O)C[C@H]97)[C@H](O)C[C@@]8(C)[C@]6(C)CC[C@H]5C4(C)C)[C@@H](OC4OC(CO)[C@@H](O)[C@@H](O)[C@@H]4O)[C@@H]3O)[C@H]2OC2OC[C@@H](O)[C@@H](O)[C@@H]2O)[C@@H](O)[C@@H](O)[C@H]1O (stereo partly drawn) | 53.1% | -55.1% (active) | 10% | 11% | -65.9% (active) | – | 23.7% |
| COc1cc2cc(Oc3ccc(NC(=O)Nc4cccc(C(F)(F)F)c4)cc3)c(C)nc2cc1OCCN(C)C | 91.8% | 96.6% | 111% | 69.2% | 82.8% | 105% | 98.2% |
| Cc1nn(-c2ccc(Cl)cc2)c(C)c1N=Nc1ccc2oc(=O)ccc2c1 | 45.9% | 85.4% | 94% | 78.7% | 66.5% | 105% | 90.3% |
| CCOC(=O)c1c(NCC(=O)Nc2ccc(Br)cc2)sc2c1CCCC2 | 30.9% | 42.9% | 8.98% (active) | 11.9% | 7.99% (active) | – | 70.2% |
| CCNCc1c(-c2cccc(OC(F)(F)F)c2)[nH]c2ccc(N3CCCC3)cc2c1=O | 28.9% | – | 16.8% | 11.4% | 11.2% | -27.7% (active) | 14.8% |
| NS(=O)(=O)Oc1ccc2nc(Nc3ccc(F)c(F)c3)ccc2c1 | 90% | 89% | 105% | 93.2% | 92.2% | 90.3% | 58.9% |
| C#CCOc1ccc(/C=N/Nc2nc(-c3cc(Cl)ccc3Cl)cs2)cc1 | 37.4% | 102% | 93.9% | 9.62% (active) | 86.6% | 95.8% | 72.5% |
